Several values for one entry are separate records, joined by “and”; a condition that tells them apart may be missing. Identical values can stand only once. This is part of a sample that, as a whole, favours compounds with a hit. Of some 79,000 tested, about 15% had one in any assay. Some compounds were tested as several samples or in several runs, with calls that do not always agree. Activity calls are given as the source filed them. Rule as the data show it: active = growth inhibition above about 70%; inactive = the rest.
Tests used:
[1] = NCI Yeast Anticancer Drug Screen. Data for the rad50 strain (AID 155);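 also: 0% = growth of vehicle-only cultures of the same strain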; conditions: S. cerevisiae rad50 strain growth inhibition, stronger effect = higher value
In short: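 Growth of the mutant yeast was measured after compound exposure and referenced to vehicle-treated cultures.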

[2] = NCI Yeast Anticancer Drug Screen. Data for the mec2-1 strain (AID 157); conditions: S. cerevisiae mec2-1 strain, stronger effect = higher value
In short: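 Compounds were applied to mec2-1 yeast cells. Their growth was then compared with that of vehicle-treated cultures to give growth inhibition.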

[3] = NCI Yeast Anticancer Drug Screen. Data for the sgs1 mgt1 strain (AID 161);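 also: 0% = growth of cultures given vehicle only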; conditions: S. cerevisiae sgs1 mgt1 strain, stronger effect = higher value
In short: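 Yeast cells carrying a defined DNA-repair defect were exposed to test compounds. Growth inhibition was measured relative to vehicle-treated controls.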

[4] = NCI Yeast Anticancer Drug Screen. Data for the cln2 rad14 strain (AID 165);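 also: 0% = growth equal to vehicle treated cultures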; conditions: S. cerevisiae cln2 rad14 strain, stronger effect = higher value
In short: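 Strain: cln2 rad14 yeast, altered in cell cycle control and DNA damage repair. Read-out: growth inhibition vs vehicle.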

[5] = NCI Yeast Anticancer Drug Screen. Data for the bub3 strain (AID 167); conditions: S. cerevisiae bub3 mutant strain, stronger effect = higher value
In short: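 Whole-cell yeast assay. The mutant strain was incubated with compounds, and growth inhibition was determined by comparison with vehicle-treated cells.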

[6] = NCI Yeast Anticancer Drug Screen. Data for the mlh1 rad18 strain (AID 175); conditions: S. cerevisiae mlh1 rad18 strain growth inhibition, stronger effect = higher value
In short: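 A repair-deficient yeast strain is exposed to test compound, and growth is scored relative to vehicle-treated controls.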

[7] = at 5.0 µM (retest, dose inferred, filed as 0.5)
[8] = at 50.0 µM (retest, dose inferred, filed as 5.0)

SMILES | growth inhibition [1, 7] | growth inhibition [1, 8] | growth inhibition ([1]; at 50.0 µM) | growth inhibition [2, 7] | growth inhibition [2, 8] | growth inhibition ([2]; at 50.0 µM) | growth inhibition [3, 7] | growth inhibition [3, 8] | growth inhibition ([3]; at 50.0 µM) | growth inhibition [4, 7] | growth inhibition [4, 8] | growth inhibition ([4]; at 50.0 µM) | growth inhibition [5, 7] | growth inhibition [5, 8] | growth inhibition ([5]; at 50.0 µM) | growth inhibition [6, 7] | growth inhibition [6, 8] | growth inhibition ([6]; at 50.0 µM)
O=C(O)C(O)(c1ccccc1)C1(O)CCCCC1 (centres undefined) | -147% (inactive) | -173% (inactive) | 1.7% (inactive) | -47% (inactive) | -54% (inactive) | 7.95% (inactive) | -53% (inactive) | -64% (inactive) | 17.2% (inactive) | -54% (inactive) | -61% (inactive) | 3.15% (inactive) | -64% (inactive) | -83% (inactive) | -3.65% (inactive) | -114% (inactive) | -127% (inactive) | 50.3% (inactive)
CC(C)=[CH][Sb]([Br])([CH]=C(C)C)([CH]=C(C)C)[CH]=C(C)C | -1% (inactive) | 11% (inactive) | 50.8% (inactive) | -4% (inactive) | 17% (inactive) | 33.7% (inactive) | -4% (inactive) | 14% (inactive) | 18.9% (inactive) | -8% (inactive) | 3% (inactive) | -17.4% (inactive) | 11% (inactive) | 13% (inactive) | 30.7% (inactive) | -7% (inactive) | 12% (inactive) | 24.4% (inactive)
CCC1(O)C(=O)OCc2c1cc(C)[nH]c2=O (centres undefined) | -124% (inactive) | -25% (inactive) | 0.75% (inactive) | -42% (inactive) | -45% (inactive) | 0.1% (inactive) | -57% (inactive) | -45% (inactive) | -5.5% (inactive) | -62% (inactive) | -64% (inactive) | 23.9% (inactive) | -75% (inactive) | -56% (inactive) | 4.45% (inactive) | -157% (inactive) | -85% (inactive) | 4.95% (inactive)
O=c1c2ccccc2[se]n1-c1ccccc1 | 6% (inactive) | 29% (inactive) | 70.2% (active) | -12% (inactive) | 32% (inactive) | 88.8% (active) | -4% (inactive) | 23% (inactive) | 81.3% (active) | -19% (inactive) | 26% (inactive) | 66.6% (inactive) | -15% (inactive) | 21% (inactive) | 4.2% (inactive) | -12% (inactive) | 62% (inactive) | 86% (active)
c1ccc([Te][Te]c2ccccc2)cc1 | 62% (inactive) | 90% (active) | 17.6% (inactive) | 22% (inactive) | 68% (inactive) | 36.2% (inactive) | 40% (inactive) | 79% (active) | 75% (active) | 49% (inactive) | 63% (inactive) | 71.2% (active) | 52% (inactive) | 68% (inactive) | 41.5% (inactive) | 56% (inactive) | 88% (active) | 86% (active)
N#CC(Nc1c(N)nc(-c2ccccc2)nc1N)c1ccc(N(CCCl)CCCl)cc1 (centres undefined) | 4% (inactive) | 45% (inactive) | 57.5% (inactive) | -18% (inactive) | 26% (inactive) | 66% (inactive) | 2% (inactive) | 43% (inactive) | 59.8% (inactive) | -10% (inactive) | 9% (inactive) | 53.1% (inactive) | -4% (inactive) | -4% (inactive) | 0.75% (inactive) | 27% (inactive) | 90% (active) | 55.6% (inactive)
Cc1cccc2cc3ccccc3c[n+]12 | 5% (inactive) | 63% (inactive) | 89.9% (active) | 6% (inactive) | 49% (inactive) | 84% (active) | -12% (inactive) | 79% (active) | 97.3% (active) | 2% (inactive) | 73% (active) | 62.2% (inactive) | -1% (inactive) | 57% (inactive) | 54.2% (inactive) | 14% (inactive) | 89% (active) | 91% (active)
CC(=O)O[C@H]1C[C@@H]2OC3C=C(C)CCC3(C)[C@@]1(C)[C@@]21CO1 (some centres undefined) | 99% (active) | 99% (active) | 92.5% (active) and 18.9% (inactive) | 100% (active) | 100% (active) | 94.3% (active) and 1.7% (inactive) | 99% (active) | 99% (active) | 94% (active) and 32.1% (inactive) | 99% (active) | 99% (active) | 92.2% (active) and 6.4% (inactive) | 99% (active) | 99% (active) | 92.7% (active) and 2.9% (inactive) | 99% (active) | 99% (active) | 92.8% (active) and 17.9% (inactive)
